RGS16-Gao HTS: regulators of human RGS16-Galphao interaction; bead-based flow cytometry RGS16-Galphao binding, fluorescence; actives lie on both sides; AID 1441; binding response (% of control), % at 10 µM; actives 0.38% (n = 220,000); call rule not given here;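 also: Galphao activated by GDP with aluminum fluoride before binding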
Target sequence (O15492 whole entry, looked up): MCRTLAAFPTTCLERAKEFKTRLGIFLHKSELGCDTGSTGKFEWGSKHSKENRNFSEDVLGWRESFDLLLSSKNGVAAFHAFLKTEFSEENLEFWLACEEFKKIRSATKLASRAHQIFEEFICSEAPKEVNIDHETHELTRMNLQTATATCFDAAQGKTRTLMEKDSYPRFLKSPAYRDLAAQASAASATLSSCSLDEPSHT
Target sequence (P09471 whole entry, looked up): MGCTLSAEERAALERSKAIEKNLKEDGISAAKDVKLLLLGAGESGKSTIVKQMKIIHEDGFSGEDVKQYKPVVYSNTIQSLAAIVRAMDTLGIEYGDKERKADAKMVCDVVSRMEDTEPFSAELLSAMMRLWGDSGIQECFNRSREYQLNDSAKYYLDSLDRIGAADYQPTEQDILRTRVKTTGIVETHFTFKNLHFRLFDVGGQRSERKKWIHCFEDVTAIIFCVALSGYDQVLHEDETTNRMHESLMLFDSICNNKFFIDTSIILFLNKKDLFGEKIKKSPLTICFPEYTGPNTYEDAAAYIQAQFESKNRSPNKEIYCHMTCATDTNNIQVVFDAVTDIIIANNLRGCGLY
Avidin fluor: avidin bead compound fluorescence profile. actives 0.38% (n = 220,000). AID 1775. Avidin beads, compound fluorescence 488/530 nm, flow cytometry; stronger effect = higher value. fluorescence (KMESF) at 10 µM; in the data active = fluorescence above about 47
RGS4-Gao reg: human RGS4-Galphao interaction regulation; P09471; binding response (% of control), % at 10 µM; actives 0.33% (n = 220,000); Multiplexed bead flow cytometry, RGS4-Galphao binding; actives lie on both sides; AID 1415; in the data active = binding response below about 49% or above about 150%; inactive = in between;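 also: fluorescent Galphao activated with aluminum fluoride binding bead-coupled RGS4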
RGS8-Gao reg: human RGS8-Galphao interaction regulation. P09471. multiplexed bead flow cytometry, RGS8-Galphao binding; actives lie on both sides. response (percent of control binding), % at 10 µM. actives 0.34% (n = 220,000); in the data active = response below about 60% or above about 140%; inactive = in between;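 also: Galphao activated as the GDP aluminium fluoride complex binding bead-coupled RGS8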
RGS7-Gao reg: regulators of human RGS7-Galphao interaction | P09471 | Multiplexed bead flow cytometry, RGS7-Galphao binding; actives lie on both sides | binding response (% of control), % at 10 µM | actives 0.35% (n = 220,000) | AID 1439; in the data active = binding response below about 49% or above about 150%; inconclusive = no clear call, values can overlap the other calls; inactive = in between;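 also: fluorescent Galphao held in activated GDP-AlF4 state binding bead-coupled RGS7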
GSH fluor: GSH bead compound fluorescence profile; GSH beads flow cytometry, compound fluorescence 488/530 nm; stronger effect = higher value; fluorescence (KMESF) at 10 µM; actives 0.25% (n = 190,000); in the data active = fluorescence above about 89;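 also: glutathione beads carrying GST-tagged Bcl family fusion proteins plus one bare bead set; values are compound well signal with DMSO vehicle wells as background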
* hit, by the source's call; u = inconclusive; x = not tested or not shown; [ ] = remark or other dose. Only some compounds are listed: those with a hit (about 1.2% of all), similar ones and a draw of the others.

SMILES	RGS16-Gao HTS	Avidin fluor	RGS4-Gao reg	RGS8-Gao reg	RGS7-Gao reg	GSH fluor
C/C(=N\NC(=O)CSc1nc2ccccc2s1)c1ccco1	115	29	121	99	112	408*
CC(C)CC(NC(=O)c1ccc(Cl)cc1)C(=O)OCC(=O)c1ccc2c(c1)NC(=O)CO2 (stereo unspecified)	100	4	110	108	111	239*
COc1ccc(C(=O)N/N=C(\C)CC(=O)Nc2cccc(C(F)(F)F)c2)cc1	129	69*	149	104	u	x
COc1ccccc1-c1cc(C(F)(F)F)nc(S(C)(=O)=O)n1	106	10	102	104	101	483*
Cc1cccc(CN(C)CCc2ccccn2)c1	100	33	99	102	105	15
CCOc1ccc(N2C(=O)CC(SCCN)C2=O)cc1 (stereo unspecified)	103	6	100	100	99	267*
Cc1nc2ccccn2c1-c1nnco1	104	47*	104	101	106	12
CC(C)=CCN1CCN(Cc2cccnc2)CC1CCO (stereo unspecified)	101	9	101	99	97	8
O=C(NCC(=O)N(c1cccnc1)C(C(=O)NC1CCCC1)c1ccco1)c1cccs1 (stereo unspecified)	101	57*	105	101	113	28
Cc1ccc(-n2nnnc2SCC(=O)c2cc(C)n(CC3CCCO3)c2C)cc1 (stereo unspecified)	56	4	89	86	93	14
Cc1occc1-c1nnc(SCC(=O)N2CC(=O)Nc3ccccc32)n1CC(C)C	97	x	109	102	112	10
Cc1ccnc2nc(C(=O)Nc3nccs3)nn12	106	6	99	100	102	253*
Cc1cc(=O)[nH]c(SCC(=O)Nc2cccc3ccccc23)c1C#N	219*[activator]	132*	224*[activator]	115	184*[activator]	29
O=C(NCc1ccccn1)c1ccco1	104	22	100	102	101	8
N#Cc1cc(-c2ccc(Cl)cc2)cnc1Sc1ccccc1	1.3*	-2	21*	12*	15*	24
Cc1cc(C)n2c(SCCC(C)C)nnc2n1	119	9	111	110	107	255*
CCOC(=O)N1CCC(=NNC(=O)c2ccc(O)cc2)CC1	99	12	102	98	102	14
COc1ccc2c(C)cc(SCC(=O)NCCN3C(=O)CSC3=O)nc2c1	110	12	103	103	109	13
COc1ccc(C(=O)CCC(=O)Nc2cccc(Cl)c2)cc1	101	11	98	99	95	15
CN(C)S(=O)(=O)c1cccc(NC(=O)COC(=O)CCOc2ccccc2)c1	101	88*	120	97	u	13
Cc1noc(C)c1CSc1nc2ccccc2n1C	46	5	107	94	102	240*
CCc1cccc(C)c1NC(=O)C1CCCO1 (stereo unspecified)	65	5	114	105	112	251*
CC1=NN(c2ccc(N)cc2)C(=O)C1	-44	0	35*	74	12*	223*
CCOC(=O)C1=C(C)NC2=C(C(=O)CC(C)(C)C2)C1c1coc2ccccc2c1=O (stereo unspecified)	122	60*	107	103	106	19
CC12CCC(C(=Nc3ccc(N=C4C(=O)C5(C)CCC4C5(C)C)cc3)C1=O)C2(C)C	97	57*	112	100	u	x
SMILES	RGS16-Gao HTS	Avidin fluor	RGS4-Gao reg	RGS8-Gao reg	RGS7-Gao reg	GSH fluor
Cc1nn(CC(=O)NCC2CCCO2)c(=O)c2ccccc12 (stereo unspecified)	108	9	104	102	106	270*
COC(=O)c1cc(NC(=O)c2cccc(Cl)c2)c(=O)oc1/C=C/Nc1cc(C)cc(C)c1	108	16	106	99	104	173*
Cc1nnc(NC(=O)c2ccccc2Oc2ccccc2)s1	103	28	98	98	102	22
O=c1cc2[nH]c3ccccc3c(=O)n2nc1-c1ccccc1	99	8	101	100	99	42
Cc1cccc(NC(=O)c2ccccc2-c2ccccc2)c1	98	9	97	99	u	17
CN(NS(=O)(=O)c1ccc(Cl)cc1)c1ncc(C(F)(F)F)cc1Cl	99	13	100	101	u	13
CCN(CC)c1ccc(NC(=O)Cn2nnc(-c3cccc(OC)c3OC)n2)c(C)c1	100	8	103	100	95	266*
Cc1cc2c3c(c1)C(C)CC(C)(C)N3C(=O)C2=C(C#N)C#N (stereo unspecified)	98	3	97	99	u	x
Cn1c2ccccc2c2ncn(CCN3CCOCC3)c(=O)c21	161	9	118	123	114	253*
COc1ccc(CCNC(=O)COC(=O)/C=C/c2cc(OC)c(OC)c(OC)c2)cc1OC	102	12	102	100	102	14
CCOc1c(OC(C)=O)ccc(/C=C2\N=C(SCC)SC2=O)c1[N+](=O)[O-]	91	78*	100	97	113	27
COc1ccccc1C1CCN(c2cc(O)ccc2[N+](=O)[O-])CC1	102	2	100	101	u	x
O=C(NCCc1ccccc1F)/C(=C/c1cccnc1)NC(=O)c1ccccc1	78	6	101	96	97	13
CN1C(C(=O)NCc2ccco2)CC2Cn3c(nc4cc(Cl)c(Cl)cc43)C21 (stereo unspecified)	102	8	105	100	u	x
Cc1cc(NC(=O)CSc2nc(-c3ccc(F)cc3)cs2)no1	89	14	87	91	85	15
O=C(NCc1ccccn1)C(C(=O)c1ccc(F)cc1)n1ccccc1=O (stereo unspecified)	101	56*	104	101	110	18
CCCCC(=O)Nc1cccc(C(C)O)c1 (stereo unspecified)	102	22	103	103	102	9
Cc1ccc(-c2nc3cccnc3s2)cc1NS(C)(=O)=O	-19*	-2	-22*	2.3*	-31*	18
COc1ccc(C2CC(c3ccc(Br)cc3)Nc3nc(N)nn32)cc1 (stereo unspecified)	106	13	103	102	100	20
COc1ccc(/C=N/N2CCOCC2)cc1COc1ccc(Cl)cc1	102	17	101	99	99	2
O=S(=O)(Nc1ccccc1O)c1ccc(Cl)nc1	103	5	98	99	u	x
CC(=O)Nc1cccc(OCC(=O)Nc2ccccc2)c1	101	20	106	104	104	37

Assay outcomes deposited in PubChem BioAssay by NMMLSC.
